Laboratory results from PubChem BioAssay AID1508600 (Functional Genomics Laboratory (NCATS/FGL), 2020).
Screen size: about 53,000 sequences; about 3,700 (7%) were called active. Only a selection was taken, and actives are over-represented in it overall. Values without a mark were called inactive.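 Rule for the calls: active = gene knockdowns whose robust z-score for IL-1 alpha signal is at least 2 or at most -2, so actives lie on both sides; inactive = the rest.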

Assay: Components of the Cytosolic LPS Sensing Pathway: Gene Identification via Genome-wide siRNA Screen;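 note: robust z of the log signal after scaling to non-targeting control siRNA wells of the plate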
Conditions: RAW264.7 macrophages, IL-1a HTRF, actives lie on both sides, screened at 100 nM (by protocol), cells primed 5 h with Pam3CSK4 first
In short: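 RAW264.7; siRNA 100 nM final, RNAiMAX, 48h 37 degrees C; Pam3CSK4 5 h; LipidA + TransIT-TKO 24 h; IL-1a HTRF; CellTiter-Glo viability; robust z vs negative-control median.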

Row | Sequence | z-score
1 | GGUGCUUUCUGGAUGAAGATT against Akirin1 | -0.282
2 | GGCCGUUUUUUGGCAUCGUTT against Acss1 | -1.71
3 | CGACGAACCUGAGUAUAUUTT against Canx | -0.0578
4 | GGACCAGAAACGCAUGCUUTT against Maml3 | -0.762
5 | GGACCCAUCGAAACCUCUATT against Pirb | -0.0759
6 | CCAUACACAACAUUCCAGATT against Slc39a11 | 0.0339
7 | GGAAGAAAUGCAUAAUGCATT against Mesd | 0.236
8 | GGCGAUCCACAGGAACUCUTT against Tiam1 | -1.23
9 | GCCAGGUUUUCUCCAUAGATT against Tmem44 | -0.841
10 | GGAAAUUCAAAAAGUGUGUTT against Aplf | -2.25 (active)
11 | GGUGACUGACAACCAGACATT against Dkkl1 | -0.171
12 | GCACGAGGAUUCAGAUAUCTT against Gusb | -0.449
13 | GGAGAUUGGUGUUAGUAACTT against Sp7 | -0.198
14 | GGGCUUUCCCAGUUCCUAATT against Bmp6 | 2.04 (active)
15 | GGGAGCAAAAGCUUUACUUTT against Prl3c1 | 2.25 (active)
16 | GGAAUUCUACCUGAAAAUCTT against Arel1 | 0.122
17 | GGAGUGUAGUAAAUGUACCTT against Ppp1r13b | 3.97 (active)
18 | GCCCAGUUUGUCACAAAGCTT against Sorl1 | -0.276
19 | GGAGACUGAGGAAGAAUCUTT against Atcay | -0.302
20 | GGUAGAAUUGUGAUCUCAGTT against Bco2 | -0.411
21 | GGAACAAUGGGUUCAUUUUTT against Ifi203 | 0.136
22 | GCCAAAUCAUGGGUCUGGUTT against Npas3 | 0.969

Row | Sequence | z-score
23 | GGCAAGAAAAAUCAGAUUGTT against Cyld | 3 (active)
24 | GGCAGCAAGGAAACUAUUATT against Kpna3 | 1.39
25 | GCGCACAACAGACUUCUAUTT against Epm2a | 0.0628
26 | GGGUUCACAUGGCAUAGUCTT against Zfp1 | -0.0137
27 | GGAACUAGCCUUCACUGACTT against Rabggta | 0.931
28 | GCAUCCUGAGUCCGUAUCCTT against Rbm11 | 1.37
29 | GGUUUUUCUGAGUUUCCGUTT against Il4i1 | -1.03
30 | GCAAUGUUAUUUUCACCAGTT against Slc3a1 | 0.61
31 | GGUGAGGUAGGUUACUCAGTT against Reps1 | -2.16 (active)
32 | CCGAAGCAUUUUCCCAUCUTT against Slc22a20 | -0.293
33 | GCAAUACUUAUCCAUUGCGTT against Msx3 | -0.42
34 | GGACAAGGAUAGUAGUAAGTT against Parp1 | -0.122
35 | GGAUAGCAGCUGAGUUUUATT against Asb5 | 2.57 (active)
36 | GGGAAUUACAGCACACAAUTT against Treml4 | -0.21
37 | GGAAAAGAUAACUCAGACATT against Hrg | 0.727
38 | GCACUUUGUAUAUCUUUCCTT against Btd | 1.51
39 | GGCAAAUUAUUAGUACAGUTT against Gabpa | 1.41
40 | GGAUGAAUUCAUUGAAGAATT against Btk | 0.321
41 | GGAGGAAUUCAUUAGAAACTT against Psmc1 | -2.04 (active)
42 | GGGUGUACAGGAUUUCCACTT against Nfyc | 0.0255
43 | CCUCUCUAGGCCAUGUUCUTT against 1110008P14Rik | 0.381
44 | GGCCUUUACGUCUUCCUAGTT against Zdhhc12 | -1.19

Row | Sequence | z-score
45 | GGUGAAGCAUCAGUGACAATT against Ubxn4 | 0.734
46 | GCACCUGAAGACUAAUGUUTT against Gcnt2 | 0.509
47 | GGGAAGUUGUCUGACUAUUTT against Cyc1 | 0.225
48 | UUGAUUUGGUAGCCUGCUCTT against Olfr1303 | 0.962
49 | GGAACUGGACAAGGACGAUTT against Arhgdia | 1.17
50 | GGCAGCACCAUCGUCUAAUTT against 4930432E11Rik | 0.622
51 | CUCUAGUGUUACACUUAUUTT against Tefm | 2.83 (active)
52 | UCACAACUGUCUGUUCUCATT against Klk1b3 | -1.19
53 | GCUUCACUCUCUUCUUUGCTT against Olfr1463 | -3.05 (active)
54 | GGUGUCCAGUCAAUAAGAGTT against Msx3 | -0.0298
55 | CCGAACAGAGGAAGAAGGCTT against Olfr816 | 0.281
56 | CGAAGGCUUUUGAAUUCAATT against Pcdh17 | 0.41
57 | GGCUUUGAAACAUAAGAACTT against Zfp472 | -0.553
58 | GCCACGAGUUCUUUGAAGCTT against Ubxn6 | -0.15
59 | CGGACAAGAUAAAGUGUGUTT against Lypd9 | -1.07
60 | GAUCUAUCACCGGUACUGCTT against Gys1 | 0.154
61 | GCAGCCUUGUUUCAGUUCUTT against Fam43a | 0.765
62 | GGCUACUGUAGGAAGAAAUTT against Defb20 | 1.7
63 | GAACAUCAUCUCACACUCATT against Olfr874 | -0.000467
64 | GUUCAAGAGGGAGCUGGAATT against Pomc | 0.842
65 | CGUGCUGGUAACGGAAUUGTT against Ptger2 | 2.29 (active)
66 | GGUUAAAAUUGGCUAAAUGTT against Sertm1 | 1.5

Row | Sequence | z-score
67 | GGAGAGUGCUGAUGUUCUGTT against Rhox6 | 2.26 (active)
68 | GGACUUACAUGGAAUUUUATT against Eftud2 | -2.07 (active)
69 | GGGACCUACAUUACAAUUUTT against Suz12 | 1.06
70 | GCCAUUGGGUGUAACAUUUTT against Mpp6 | 3.35 (active)
71 | GGGCAGCUCAUGUCCUAUATT against Scfd2 | -0.421
72 | GCCAGAACCUGACUUAUAUTT against Mia2 | -0.0793
73 | GGCUAACUUUAGUGAGGUATT against 3110070M22Rik | 0.233
74 | GGUGAUGGAGAAGAGAAGATT against Fam107b | 2.88 (active)
75 | GCAUUGGAACCAUGUGCUGTT against Prss46 | -1.59
76 | GGAUUGCAUUAGGAAAGAATT against Fancl | 0.0536
77 | GGUUACCAGAAAAUAACUATT against E130114P18Rik | 0.852
78 | GGGCGGUUCAAAAGGUCAGTT against Cacnb1 | 2.27 (active)
79 | GGAGACGGAGCUGUUAGAUTT against Plcb1 | -0.104
80 | GGCAAUUCACUGUGAGUAATT against Mettl21a | -2.18 (active)
81 | AUAGUGGAACCCUUUGUACTT against Olfr1195 | -0.832
82 | CCAGCAAUAGUUCAGCAGATT against Ccdc82 | -2.72 (active)
83 | CGGGCUGCUACGAAAAAGUTT against Tspan9 | 0.152
84 | CCUGAGAUUUCCUAACAUCTT against Prr11 | -0.281
85 | GGCAGCCAAGAGAUUGAAUTT against Suclg2 | 1.09
86 | CCUGUUAAUUGAUUACCUUTT against Pla2r1 | 1.03
87 | CCCUUACAUCCAUCAACUATT against Dcbld2 | -1.04
88 | GGAAAUUGGCACCAUUACUTT against St3gal1 | 2.14 (active)

Row | Sequence | z-score
89 | GCUUAAUCAACUGGUACUATT against Olfr19 | -1.7
90 | GGACAAUGGUUCCUUGGAUTT against Cdc25c | 0.981
91 | CCUUAUGAGUCUUACGACUTT against Zfp326 | 1.15
92 | GGUUUUGAGCAAAAUUCUATT against Nrd1 | 0.985
93 | GGCCAGAGUAUCGAUGUUCTT against Slc25a14 | -0.566
94 | GGAGCUAGAUAGGAAAAAATT against Vill | -1.44
95 | GAUUGGAACUUGUGGAUCUTT against Defb8 | 0.424
96 | GGUAACGGGACCAACACUUTT against Otop3 | 1.26
97 | GGAAGACAAAGAUUCUAGUTT against Abcc1 | -1.06
98 | CGAUCGGCGACCUUUUAGATT against Irak3 | -0.527
99 | CGAAUAGGGAGCCAUAAGATT against Tubb6 | 1.66
100 | GGUGCCAUCCCAAACUUUATT against Frat2 | 0.788
101 | GCCACUGGUUCCAAUCGUCTT against Ncs1 | -0.354
102 | GGUGUUCAGGAGAUGAUGCTT against Cdt1 | 0.0123
103 | CCGUAGCGAGACUUACAUCTT against Asic3 | 1.88
104 | CGAGGUGCUAAUCUGGCCUTT against Dctpp1 | 0.241
105 | GCAAAACUGUGUCAGUAUCTT against Slco5a1 | 0.901
106 | GGUUCUUUUUGCCACAGCCTT against Miga2 | -2.31 (active)
107 | GGCAUUCAGAGCUGAUUCATT against Mia3 | 0.93
